# Results as given in PubChem BioAssay AID720706 (Broad Institute, 2013).
# The whole screen tested about 350,000 compounds, of which about 5,500 (1.6%) were called active.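 The calls were made as follows: active = significant combined selectivity score with lowered wild-type GFP, culture density cut under 30%, mutant RFP and density less affected; inactive = any of these conditions unmet.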 The list comes from a sample in which actives are over-represented; it also holds similar structures and randomly drawn compounds.
# Test: GFP drop in mixed WT/humanized-ribosome E. coli culture – GFP/RFP fluorescence, OD600, single point, bacterial rRNA inhibitor project, primary screen (AID 720706)
# Conditions: E. coli WT GFP vs humanized-ribosome RFP mutants, 24 h; GFP signal change (wild-type ribosome): stronger effect = lower value, DMSO median 0, no signal -100; OD600 change: measured here: OD600 growth, DMSO median 0, no signal -100; RFP signal change: measured here: RFP humanized mutant strains, DMSO median 0, no signal -100, concentration not given here
Structure (SMILES),GFP signal change (wild-type ribosome),OD600 change,RFP signal change
O=C(NCC[C@H]1CC[C@H](NS(=O)(=O)c2ccccc2)[C@H](CO)O1)c1cc(Cl)cc(Cl)c1,-5.21% (inactive),-26.1%,22%
COCCNC(=O)/C(C#N)=C/c1nc(N(C)C)n(-c2ccc(F)cc2)c1Cl,23.8% (inactive),16.1%,2.57%
COc1ccccc1C#Cc1ccc2c(c1)O[C@@H](CN(C)Cc1cncnc1)[C@H](C)CN([C@@H](C)CO)S2(=O)=O,-12.1% (inactive),-13.6%,10%
COc1ccccc1NC(=O)N1C[C@@H](O)COC[C@H]2O[C@@H](CC(=O)NCc3ccccc3)CC[C@@H]21,-2.42% (inactive),-2.65%,2.34%
Cc1ccc(CNC(=O)c2cc(-c3ccccc3C)n(CC3CC(c4cccc([N+](=O)[O-])c4)=NO3)n2)cc1 (stereo not drawn),6.99% (inactive),10.7%,-2.49%
Cc1cccc(N=Nc2c(O)[nH]c3ccc(F)cc23)c1,-28.8% (active),13.6%,8.49%
Cc1ccc(S(=O)(=O)N2CC(=O)Nc3ccccc32)cc1C,-32.4% (active),-6.68%,4.37%
O=C(NC(=S)Nc1ccc(Cl)cc1Cl)C1CC1,-7.95% (inactive),-11.5%,2.17%
Clc1ccc(C[n+]2cc(-c3ccc(Cl)cc3)n3c2CCC3)cc1,-41.8% (inactive),-50.2%,-12.3%
CCCN(C)C[C@@H]1OCCCC[C@@H](C)Oc2ccc(NC(=O)CCCN(C)C)cc2C(=O)N([C@H](C)CO)C[C@@H]1C,-2.58% (inactive),6.85%,-0.525%
CCOC(=O)CNC(=O)/C(=C\c1ccc(F)cc1)NC(=O)c1ccccc1,7.79% (inactive),7.99%,-0.754%
COc1ccc(-c2cn(CC[C@@H]3CC[C@@H](NS(=O)(=O)c4ccccc4C)[C@H](CO)O3)nn2)cc1,-0.161% (inactive),0.015%,1.23%
COCC#Cc1ccc([C@H]2[C@H](CO)N3CCCCN(Cc4ccncc4)C[C@@H]23)cc1,-2.93% (inactive),-2.59%,-5.64%
COCCn1c(SCC(=O)Nc2ccc(F)cc2F)nc2c(c1=O)SCC2,0.103% (inactive),-1.78%,-3.71%
COC(=O)C1=CN(Cc2ccc(OC)c(OC)c2)C=C(C(=O)OC)C1c1cccs1,-4.13% (inactive),-22.2%,6.91%
COc1cccc(C#Cc2ccc([C@@H]3[C@H]4CN(C(=O)Cc5ccccc5)CC(=O)N4[C@H]3CO)cc2)c1,-5.04% (inactive),-9.42%,27.5%
CCOc1ccccc1N1CCN(C(=O)c2ccc3[nH]c(C)c(C)c3c2)CC1,-34.6% (active),-17.6%,7.07%
CCOc1ccccc1NC(=O)C1CCN(S(=O)(=O)c2c(C)nn(C)c2C)CC1,3.06% (inactive),-0.4%,-2.77%
COc1ccccc1N1CCN(Cc2ccc(OC)c3ccccc23)CC1,-21.9% (active),-8.32%,-3.95%
CNS(=O)(=O)c1cccc(C(=O)OCC(=O)N2c3ccccc3NC(=O)C2(C)C)c1,-0.594% (inactive),2.51%,-1.67%
O=C(NCCc1c[nH]c2ccccc12)c1cccc(Br)c1,-23% (active),-17%,3.38%

Structure (SMILES),GFP signal change (wild-type ribosome),OD600 change,RFP signal change
CCC(=O)N1CC2(CN(Cc3cccnc3)C2)c2c(n(C)c3cc(OC)ccc23)[C@@H]1CO,1.02% (inactive),-2.19%,-2.12%
CCc1c(C)c2ccc(OC3CCCCC3=O)cc2oc1=O (stereo not drawn),1.77% (inactive),-3.25%,1.07%
Cc1cc(C)n(S(=O)(=O)c2cccc([N+](=O)[O-])c2)n1,5.54% (inactive),9.05%,1.61%
CN1CCN(CCNC(=O)Nc2ccc([N+](=O)[O-])cc2)CC1,3.04% (inactive),-6.09%,-2.6%
C[C@@H]1CN([C@H](C)CO)C(=O)Cc2cc(NC(=O)C3CCCCC3)ccc2O[C@@H]1CN(C)Cc1ccc(C(F)(F)F)cc1,-2.69% (inactive),1.55%,2.15%
C[C@@H]1CN([C@@H](C)CO)S(=O)(=O)c2ccc(/C=C/c3ccccc3)cc2O[C@@H]1CN(C)C(=O)Nc1cc(F)ccc1F,-1.81% (inactive),7.09%,-0.095%
COC(=O)C1=C(C)N(Cc2cccc(C(F)(F)F)c2)C(=NCc2ccccc2)NC1c1ccc(Cl)cc1 (stereo not drawn),-51.5% (inactive),-79.1%,-15.9%
CC(C)NC(=O)N1CCCCN2[C@H](CO)[C@H](c3ccc(C#C[C@H](C)O)cc3)[C@H]2C1,5.37% (inactive),11.9%,2.67%
C[C@@H]1CN([C@@H](C)CO)S(=O)(=O)c2ccc(C#C[C@@H](C)O)cc2O[C@@H]1CN(C)C(=O)Cc1ccccn1,3.39% (inactive),0.98%,-0.13%
COc1cccc(CNC(=O)[C@@H]2[C@@H](CO)[C@@H]3Cn4c(ccc(-c5ccncc5)c4=O)[C@H]2N3C(C)=O)c1,2.73% (inactive),-2.66%,-0.658%
C[C@@H]1CN([C@H](C)CO)S(=O)(=O)c2ccc(-c3ccccc3)cc2O[C@@H]1CN(C)C(=O)CC1CC1,-1.82% (inactive),-12.8%,1.01%
C[C@@H]1CCCCO[C@@H](CN(C)C(=O)Cc2ccccc2)[C@H](C)CN([C@H](C)CO)C(=O)c2cc(NC(=O)Cc3ccccc3)ccc2O1,-4.58% (inactive),-13.8%,-0.346%
O=C(COC(=O)c1ccc(Br)o1)NC12CC3CC(CC(C3)C1)C2,-10.7% (inactive),-7.12%,2.74%
O=C(CCc1ccccc1F)N1CCN(c2ccccc2)CC1,-5.11% (inactive),-5.09%,-0.63%
C[C@@H]1CN([C@H](C)CO)C(=O)c2cc(NS(=O)(=O)c3ccccc3)ccc2O[C@H]1CN(C)S(=O)(=O)c1ccc(Cl)cc1,-8.38% (inactive),-11.5%,2.44%
COc1ccc2c(c1)c1ncn(Cc3ccccn3)c(=O)c1n2C,-22.5% (active),-10.5%,-3.41%
O=c1[nH]n2c(-c3ccccc3)nc(O)c2c2ccccc12,-31.6% (active),-7.74%,0.585%
C[C@@H]1CCCCO[C@@H](CN(C)C(=O)c2ccccc2)[C@H](C)CN([C@@H](C)CO)C(=O)c2cc(NS(=O)(=O)c3cn(C)cn3)ccc2O1,4.03% (inactive),4.12%,-1.99%
Cc1ccccc1-n1nc(SCC(=O)O)sc1=S,-0.028% (inactive),2.15%,5.05%
CCOC(=O)C1(CCOc2ccccc2)CCN(Cc2ccc(C#CCCO)cc2)CC1,2.81% (inactive),-4.44%,-0.935%
O=C(CCNC(=O)c1ccc(Br)cc1)Nc1cccc(S(=O)(=O)N2CCCCC2)c1,-12.3% (inactive),-43.3%,1.03%

Structure (SMILES),GFP signal change (wild-type ribosome),OD600 change,RFP signal change
COc1ccc(S(=O)(=O)N[C@H]2CC[C@H](CCn3cc(C(C)C)nn3)O[C@@H]2CO)cc1,3.72% (inactive),10.4%,1.37%
CCCc1c(C(=O)O)cnn1-c1ccc(Cl)cc1,-6.54% (inactive),-3.54%,0.509%
C=CCOC(=O)C1=C(C)NC(C)=C(C(=O)OCC=C)C1c1cccs1,-17.1% (active),-4.32%,3.89%
O=C(NNC(=S)Nc1ccc(Br)cc1Cl)c1ccco1,-55.5% (inactive),-76.6%,-26.1%
C=CCn1c(-c2ccccc2OCC)n[nH]c1=S,3.63% (inactive),4.05%,2.66%
COc1ccc(CNC(=O)C2CCN(C(=O)c3ccco3)CC2)cc1,-1.02% (inactive),2.41%,0.192%
CC(C)(C)NC(=O)NC(=O)COC(=O)Cc1ccc(Cl)cc1Cl,-19.2% (active),-0.7%,-0.643%
CC(C)(C)C1CCC(=NNC(=O)c2cc(-c3ccccc3)n[nH]2)CC1 (stereo not drawn),-8.44% (inactive),6.81%,-1.93%
COc1ccc(CN(C)C[C@@H]2Oc3ccc(NC(=O)NC(C)C)cc3C(=O)N([C@@H](C)CO)C[C@H]2C)cc1,1.14% (inactive),10.5%,-0.455%
CCN(CC)CCn1c2c(c(SCC(=O)Nc3nc4ccccc4s3)nc1=O)CCCC2,-8.54% (inactive),-9.96%,4.44%
Cc1cc(Nc2ccc(Br)cc2)nc2ccccc12,-50.8% (active),-41%,-13.6%
CCC(=O)Nc1ccc2c(c1)OC[C@H](C)N(Cc1ccccc1OC)C[C@@H](C)[C@@H](OC)CN(C)C2=O,0.179% (inactive),4.08%,2.06%
C[C@H](CO)N1C[C@H](C)[C@@H](CN(C)C(=O)Nc2cccc(F)c2)OCc2ccccc2-c2ccccc2C1=O,-0.679% (inactive),-1.43%,0.291%
Cc1cccc(-c2ccc([C@@H]3[C@@H](CO)N4CCCCN(S(=O)(=O)c5cccs5)C[C@H]34)cc2)c1,-37.8% (active),-24.1%,-1.67%
CC[C@H]1OC(=O)[C@H](C)[C@@H](O[C@H]2C[C@@](C)(OC)[C@@H](O)[C@H](C)O2)[C@H](C)[C@@H](O[C@@H]2O[C@H](C)C[C@H](N(C)C)[C@H]2O)[C@](C)(O)C[C@@H](C)[C@@H]2N[C@@H](COCCOC)O[C@H]([C@H]2C)[C@]1(C)O,-22.6% (active),-9.78%,5.64%
COc1ccc(/C(C)=N/NC(=O)CCC(=O)Nc2ccc(Cl)cc2Cl)c(OC)c1,-6.41% (inactive),-4.28%,3.43%
O=C(Nc1nnc(Cc2ccccc2)s1)c1cnccn1,13.9% (inactive),13.3%,1.31%
COc1ccc(-c2cc(C(=O)N3CCN(Cc4ccc5c(c4)OCO5)CC3)on2)cc1OC,-30.2% (active),-22.1%,4.69%
CCS(=O)(=O)Nc1ccc2c(c1)C(=O)N(C)[C@@H]1CC[C@H](CC(=O)N3CCCCC3)O[C@@H]1CO2,-0.591% (inactive),-4.1%,-3.67%
